Data on 28 molecules can be found in PubChem BioAssay (NCATS).

Test [1] can be described thus: qHTS for Inhibitors of Plasmodium falciparum (DD2) proliferation (AID 504314).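 For activity, negative = inhibition: parasite DNA measured by SYBR Green fluorescence after red cell lysis; plate controls were DMSO vehicle for no effect and artemisinin wells for full effect.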 Note: potency is the fitted concentration of half-maximal effect. The method, boiled down:
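Infected RBCs, 0.3% parasitemia, 2.5% Hct; compound 72 h, 37C/5% CO2; lyse + SYBR Green I, RT overnight, dark; read ex485/em535; normalize to DMSO and artemisinin 0.29 uM.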
A general note: qHTS replaces the single test concentration by a dilution series.

Test [2] is described as follows: qHTS for Inhibitors of Plasmodium falciparum (GB4) proliferation (AID 504315). Note: nearly all actives have a fitted effect of over 50% in size. Note: potency is the fitted concentration of half-maximal effect. The method, boiled down:
(§1)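 Erythrocytes infected with P. falciparum line (0.3% parasitemia, 2.5% hematocrit final) incubated with compounds 72 h at 37 °C, 5% CO2; SYBR Green lysis buffer added, fluorescence read next day. Normalized to 0.29 uM artemisinin and DMSO.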

A short description of test [3]: qHTS for Inhibitors of Plasmodium falciparum (7G8) proliferation (AID 504316). Note: nearly all actives have a fitted effect of over 65% in size. Note: potency is the fitted concentration of half-maximal effect. In a few lines:
as §1

The nature of test [4]: qHTS for Inhibitors of Plasmodium falciparum (HB3) proliferation (AID 504318). Note: nearly all actives have a fitted effect of over 60% in size. Note: potency is the fitted concentration of half-maximal effect. The method, boiled down:
as §1

Test [5] has as its target Atrial natriuretic peptide receptor 1 (Homo sapiens) (UniProt P16066). The test is described as follows: Natriuretic polypeptide receptor (hNpr1) antagonism - Pilot CMLD screen (AID 1347052; calls by dose curve;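 note: HEK293 cells with hNpr1 stimulated by hNppA peptide at 0.1 nM; cGMP level read as GloSensor luciferase luminescence after agonist stimulation; series mostly up to about 9.2 µM; % is set by controls: 0 for no effect and ±100 for the full control effect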).

Inconclusive results are not listed. A number with no mark means an inactive call. Activity calls are given as the source filed them. Unless noted, calls come from the whole dose curve; as a rule, active = well fitted curve in the direction sought with a large enough effect; inconclusive = small, poorly fitted or top-dose-only effect, or another doubt; inactive = no such curve, though single readings can be large; an effect the other way counts as inactive or inconclusive.

Chain of Atrial natriuretic peptide receptor 1 (Homo sapiens) (P16066 whole entry, looked up): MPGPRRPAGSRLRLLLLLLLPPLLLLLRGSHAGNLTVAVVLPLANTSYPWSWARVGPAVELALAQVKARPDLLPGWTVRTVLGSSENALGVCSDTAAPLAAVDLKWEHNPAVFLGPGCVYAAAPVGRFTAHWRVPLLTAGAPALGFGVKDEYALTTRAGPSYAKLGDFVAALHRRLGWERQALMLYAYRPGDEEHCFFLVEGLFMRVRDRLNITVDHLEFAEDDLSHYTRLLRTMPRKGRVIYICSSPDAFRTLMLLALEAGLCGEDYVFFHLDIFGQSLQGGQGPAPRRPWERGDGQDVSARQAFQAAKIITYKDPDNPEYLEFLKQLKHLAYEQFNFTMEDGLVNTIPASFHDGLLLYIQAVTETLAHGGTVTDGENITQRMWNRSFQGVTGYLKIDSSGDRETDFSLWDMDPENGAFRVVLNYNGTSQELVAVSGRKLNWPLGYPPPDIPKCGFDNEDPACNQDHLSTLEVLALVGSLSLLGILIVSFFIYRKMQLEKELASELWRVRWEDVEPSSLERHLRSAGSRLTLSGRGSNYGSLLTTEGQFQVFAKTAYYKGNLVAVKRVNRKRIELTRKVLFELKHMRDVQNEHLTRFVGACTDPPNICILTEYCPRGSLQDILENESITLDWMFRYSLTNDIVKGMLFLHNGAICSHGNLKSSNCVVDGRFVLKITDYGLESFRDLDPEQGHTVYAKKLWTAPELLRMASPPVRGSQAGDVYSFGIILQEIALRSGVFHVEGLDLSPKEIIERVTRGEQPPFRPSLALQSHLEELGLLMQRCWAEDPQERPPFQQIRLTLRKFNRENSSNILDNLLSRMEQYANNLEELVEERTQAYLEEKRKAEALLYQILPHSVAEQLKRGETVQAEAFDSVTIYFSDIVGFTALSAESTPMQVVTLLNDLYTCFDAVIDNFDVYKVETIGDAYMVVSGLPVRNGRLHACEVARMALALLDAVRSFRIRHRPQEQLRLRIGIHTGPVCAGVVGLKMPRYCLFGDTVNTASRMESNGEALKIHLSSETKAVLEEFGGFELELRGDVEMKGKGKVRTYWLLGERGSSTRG

Regarding `C=CCOC(=O)NC(c1ccc(F)c(F)c1)C(C(C)=O)C(=O)OC` (centres undefined), the Potency entry in test [1], in test [2], in test [3], in test [4] and in test [5] was “inactive” throughout.

For `COC(=O)C1=C2C=C(C)CC(C)N2C(=O)NC1c1ccccc1` (centres undefined), the Potency entry in test [1], in test [2], in test [3], in test [4] and in test [5] was “inactive” in each case.

In the case of `CCCCc1nc2c(c3c1C[C@H](C)OC3)CN(C(=O)c1cccnc1)CC2`, the Potency entry in test [1], in test [2], in test [3], in test [4] and in test [5] was “inactive” each time.

With `COC(=O)N[C@H](CC(C)=O)c1cccc(F)c1`, the Potency result in test [1], in test [2], in test [3], in test [4] and in test [5] was “inactive” throughout.

In the case of `CC(=O)C1=C(C)N(Cc2ccccc2)C(=O)NC1c1cccc(F)c1` (centres undefined), the Potency result in test [1], in test [2], in test [3], in test [4] and in test [5] was “inactive” throughout.

Consider `CCCCc1nc2c(c3c1C[C@H](C)OC3)CN(C(=O)c1ccco1)CC2`, for which the activity, negative = inhibition in test [1] was -0.515% [at 1.12 µM]. The Potency entry in test [2], in test [3], in test [4] and in test [5] was “inactive” throughout.

As to `C#CCNC(=O)[C@H]1C=C(OC)C(=O)C[C@H]2c3ccccc3C[C@]12C`, the Potency result in test [1], in test [2], in test [3], in test [4] and in test [5] was “inactive” in each case.

Take `O=C1OC2(CCCCC2)CC2=C1[C@H]1O[C@](CCCCN3C(=O)c4ccccc4C3=O)(Cc3ccccc31)O2`: the Potency was 1500 nM (active) in test [1], 1690 nM (active) in test [2], 1690 nM (active) in test [3] and 1900 nM (active) in test [4]. Besides, in test [5], the Potency entry is “inactive”.

Consider `C=CCCN1C(=O)NC(c2ccccc2)C(C(C)=O)=C1C` (centres undefined), for which the Potency entry in test [1], in test [2], in test [3], in test [4] and in test [5] was “inactive” each time.

As for `COC(=O)c1ccc(CN2C(=O)C3(CC(C)=C[C@@H](C)O3)c3c(Br)cccc32)cc1` (some centres undefined), the Potency result in test [1], in test [2], in test [3], in test [4] and in test [5] was “inactive” each time.

As for `C=CC[C@@H]1C=C[C@H](ON=C[C@@H](N[S+](=O)([O-])c2ccc(C)cc2)[C@H](C)C=CCC(=O)OC)[C@H](CO)O1`, the Potency entry in test [1], in test [2], in test [3], in test [4] and in test [5] was “inactive” each time.

On to `COc1ccc(COC(=O)NN=C2C[C@@H](O)[C@@H](O)[C@@H]3[C@H]4C(=O)N(Cc5ccc6c(c5)OCO6)C(=O)[C@@H]4CC[C@H]23)cc1`, for which the Potency result in test [1], in test [2], in test [3], in test [4] and in test [5] was “inactive” each time.

As to `CCOC(=O)NN=C1C[C@@H](O)[C@@H](O)[C@@H]2[C@H]3C(=O)N(C[C@@H]4CCCO4)C(=O)[C@@H]3CC[C@H]12`, the Potency result in test [1], in test [2], in test [3] and in test [5] was “inactive” each time.

Take `CC12C=C(C=Cc3ccc(Br)cc3)C(C)(C1)C(c1ccc(Br)cc1)CC2=O` (centres undefined): the Potency in test [1] is 1500 nM (active); in test [2], 1690 nM (active); in test [3], 1690 nM (active); in test [4], 1690 nM (active). Besides, the Potency entry in test [5] is “inactive”.

`Cc1cc2c(c(=O)o1)[C@H]1O[C@](c3ccsc3)(Cc3ccccc31)O2`: the Potency entry in test [1], in test [2], in test [3], in test [4] and in test [5] was “inactive” each time.

`C#CCCOC(=O)N1C2=NC(C(=O)OC)=C(C(=O)OC)[C@@H]3N(CC=C)c4ccccc4[C@]23C[C@H]1C(=O)OC`: in test [1], the activity, negative = inhibition is 5.23% [at 1.12 µM]. The Potency entry in test [2], in test [3], in test [4] and in test [5] was “inactive” in each case.

For `COC(=O)CCC(=O)OC1(C)C(=O)C=C2C=C3CCCN3C=C2C1=O` (centres undefined), the Potency entry in test [1], in test [2], in test [3], in test [4] and in test [5] was “inactive” throughout.

Regarding `CC(C)[C@@H](OCc1ccccc1)[C@H](C)C=NO[C@H](C)c1cn([C@@H]2COC[C@@H]2O)nn1`, the Potency result in test [1], in test [2], in test [3], in test [4] and in test [5] was “inactive” each time.

As to `CCCC[C@@H]1CN2[C@@H](CC[C@H](C)[C@@H]2c2ccc(Br)cc2)C(=O)O1`, the Potency result in test [1], in test [2], in test [3], in test [4] and in test [5] was “inactive” each time.

For `COC(=O)CCCC1=CC2=CC(=O)C(C)(OC(=O)c3cccs3)C(=O)C2=CN1C1CC1` (centres undefined), the Potency result in test [1], in test [2], in test [3], in test [4] and in test [5] was “inactive” in each case.

In the case of `CCOC(=O)N1C2=NC(C(=O)OC)=C(C(=O)OC)[C@@H]3N(C)c4ccccc4[C@]23C[C@H]1C(=O)OC`, the Potency result in test [1], in test [2], in test [3], in test [4] and in test [5] was “inactive” throughout.

Take `COC(=O)C1=C(C)N(Cc2ccccc2)C(=NCc2ccc(OC)cc2)NC1c1ccccc1` (centres undefined): the Potency result in test [1], in test [2], in test [3], in test [4] and in test [5] was “inactive” in each case.

For the molecule `C=CCN1C(=O)[C@]2(OCCC=C[C@H]2C)c2c(Br)cccc21`, the Potency entry in test [1], in test [2], in test [3], in test [4] and in test [5] was “inactive” in each case.

For the molecule `OC[C@H]1O[C@H](C#Cc2ccccc2)C=C[C@@H]1O`, the Potency entry in test [1], in test [2], in test [3], in test [4] and in test [5] was “inactive” in each case.

On to `C[C@H]1Cc2c(COc3ccccc3)nc3c(c2CO1)CN(C(=O)C1CCCCC1)CC3`, for which the activity, negative = inhibition in test [1] is -0.952% [at 1.12 µM]. Besides, the Potency result in test [2], in test [3], in test [4] and in test [5] was “inactive” throughout.

For `COCCN1C=C2C(=O)C(C)(OC(=O)C3CCCC3)C(=O)C(c3ccccc3)=C2C=C1CCCC(=O)OC` (centres undefined), the Potency entry in test [1], in test [2], in test [3], in test [4] and in test [5] was “inactive” throughout.

As to `CC1(OC(=O)C2CCCC2)C(=O)C=C2C=C(C3CC3)OC=C2C1=O` (centres undefined), the Potency entry in test [1], in test [2], in test [3], in test [4] and in test [5] was “inactive” in each case.

With `O=C(c1ccccc1)[C@@H]1O[C@@H]1c1ccccc1`, the Potency entry in test [1], in test [2], in test [3], in test [4] and in test [5] was “inactive” in each case.
